Experimental data reported in PubChem BioAssay.
The source made the active and inactive calls.

Assays:
[1] = compound effects on lung adenocarcinoma cell viability – A549, calcein-AM fluorescence, 48 h, basal, profiling panel (AID 1162); conditions: higher = more signal
[2] = compound effects on differentiated 3T3-L1 adipocyte viability – cell-based, 3T3-L1 adipocytes, calcein-AM fluorescence, 48 h, basal, profiling panel (AID 1163); conditions: 3T3-L1 adipocytes viability, higher = more signal
[3] = compound effects on hepatocellular carcinoma cell viability – HepG2, calcein-AM fluorescence, 48 h, basal, profiling panel (AID 1164); conditions: higher = more signal
[4] = compound effects on multiple myeloma cell viability – MM1S, calcein-AM fluorescence, 48 h, basal, profiling panel (AID 1165); conditions: higher = more signal
[5] = calcein-AM signal in unstimulated myeloma cells – cell-based, calcein-AM fluorescence, 48 h, PK04 Diversity Set, profiling panel (AID 1166); conditions: RPMI8226 myeloma viability, higher = more signal;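 also: cells grown under basal conditions without added stimulus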
[6] = JC-1 mitochondrial signal, unstimulated HepG2 cells – cell-based, JC-1 fluorescence, 24 h, 100 nL compound, profiling panel (AID 1167); conditions: HepG2 mitochondrial potential, higher = more signal
[7] = JC-1 mitochondrial signal, unstimulated adipocytes – cell-based, JC-1 fluorescence, 3T3-L1 adipocytes, 24 h, 100 nL compound, profiling panel (AID 1168); conditions: JC-1 mitochondrial fluorescence, higher = more signal, called active from +8 up or from −8 down
[8] = JC-1 mitochondrial signal, unstimulated myeloma cells – cell-based, JC-1 fluorescence, RPMI8226, 24 h, 100 nL compound, profiling panel (AID 1169); conditions: JC-1 mitochondrial potential fluorescence, higher = more signal
[9] = JC-1 mitochondrial signal, unstimulated MM1S myeloma – cell-based, JC-1 fluorescence, 24 h, 100 nL compound, profiling panel (AID 1170); conditions: MM1S mitochondrial potential, higher = more signal
[10] = resazurin metabolic signal in A549 cells – cell-based, resazurin fluorescence, 24 h, PK04 Diversity Set, profiling panel (AID 1171); conditions: A549 viability, higher = more signal, called active from +8 up or from −8 down
Also: test concentration not given here.

Row | SMILES | z-score [1] | z-score [2] | z-score [3] | z-score [4] | z-score [5] | z-score [6] | z-score [7] | z-score [8] | z-score [9] | z-score [10]
1 | C=C/C=C/[C@H]1C(=C)CN([C@@H](Cc2ccccc2)C(=O)OC)[C@@H]1[C@H](O)Cc1ccccc1 | -0.0859 | -0.178 | -0.0232 | -2.2 | -1.52 | -1.06 | -0.882 (inactive) | -0.317 | 0.165 | -0.138 (inactive)
2 | O=C1O[C@H](c2ccccc2)[C@H](c2ccccc2)N2[C@H]1[C@@H](C(=O)O)[C@]1(C(=O)Nc3ccc(C#CCCO)cc31)[C@H]2c1ccc(O)cc1 | 1.46 | 0.339 | -0.215 | 0.536 | 0.858 | -0.308 | -0.395 (inactive) | -0.896 | -0.565 | 1.52 (inactive)
3 | COCCOC(=O)N1C(=O)[C@@]2(c3cc(C#CC4=CCCCC4)ccc31)[C@H](C(N)=O)[C@H]1C(=O)O[C@H](c3ccccc3)[C@H](c3ccccc3)N1[C@@H]2c1ccc(OCCO)cc1 | -0.0731 | -0.605 | 0.575 | -2.37 | -2.99 | -2.31 | 1.22 (inactive) | -0.799 | -1.82 | -2.15 (inactive)
4 | COC(=O)[C@@]1(Cc2ccc(OC)cc2)[C@H]2c3cc(C(=O)N(C)C)n(Cc4cccc5ccccc45)c3C[C@H]2CN1C(=O)c1ccccc1 | -1.62 | 1.26 | -0.0664 | -0.623 | -2.08 | 3.37 | -0.669 (inactive) | -0.127 | -1.41 | -1.92 (inactive)
5 | COCCOC(=O)N1C(=O)[C@@]2(c3cc(C#CCCO)ccc31)[C@H](c1ccc(OCCO)cc1)N1[C@H](c3ccccc3)[C@H](c3ccccc3)OC(=O)[C@H]1[C@@H]2C(=O)N1CCN(c2ncccn2)CC1 | 0.559 | 0.344 | 0.479 | -1.32 | -0.713 | 0.503 | -0.138 (inactive) | -0.41 | -1.19 | 0.253 (inactive)
6 | [N-]=[N+]=Nc1ccccc1[C@H]1OC(c2ccc(OCCCO)cc2)=N[C@@]1(Cc1ccccc1)C(=O)O | 1.98 | 0.276 | 0.73 | -0.0876 | -0.532 | -0.107 | 0.222 (inactive) | -0.0546 | -1.2 | -0.724 (inactive)
7 | CC(C)(C)OC(=O)CC[C@@]1(C(N)=O)N=C(c2ccc(OCCCO)cc2)O[C@@H]1c1ccccc1 | 0.298 | -0.0721 | 0.105 | 0.0092 | 0.658 | -0.318 | -0.191 (inactive) | 0.919 | -0.0322 | 0.293 (inactive)
8 | C[C@@H]1ON(c2cccc(C(=O)OC(C)(C)C)c2)[C@H](c2ccc(Br)cc2)[C@H]1C(=O)N1C(=O)OC[C@H]1Cc1ccccc1 | 0.407 | -0.941 | -0.0479 | -0.357 | -0.205 | -0.344 | 0.375 (inactive) | 0.0362 | 1.88 | 0.319 (inactive)
9 | COc1cc(OC)c(C(O)C2C=CC3C(=O)NC(=O)C3N2Nc2ccc(Cl)cc2Cl)cc1Br (stereo not given) | -1.52 | 0.0779 | -2.49 | -3.42 | -3.97 | -2.87 | -0.82 (inactive) | -1.09 | -1.27 | -2.56 (inactive)
10 | CC1CC/C=C\[C@H]2OC34C=CCN(c5ccc(Cl)cc5)C(=O)[C@H]3N(CCO)C(=O)[C@]4(C)C2C(=O)O1 (stereo not given in full) | -0.562 | 0.594 | 0.107 | 0.246 | 0.0105 | -0.472 | -0.54 (inactive) | 0.27 | 2.04 | -0.428 (inactive)
11 | COCCOC(=O)N1C(=O)[C@@]2(c3cc(C#CCCO)ccc31)[C@H](C(=O)N1CCc3cc(OC)c(OC)cc3C1)[C@H]1C(=O)O[C@H](c3ccccc3)[C@H](c3ccccc3)N1[C@@H]2c1ccc(O)cc1 | -0.235 | 0.0133 | 2.58 | 0.587 | 0.245 | -0.404 | 0.0353 (inactive) | -0.385 | -0.546 | -0.689 (inactive)
12 | CCCCCN1CC=CC23O[C@@H]4/C=C\CCCOC(=O)C4[C@H]2C(=O)N(C(CO)C(C)C)[C@@H]3C1=O (stereo not given in full) | -0.436 | 0.737 | -1.05 | 0.693 | 0.108 | -0.335 | -0.0791 (inactive) | 0.0204 | -0.407 | 0.534 (inactive)
13 | CN(C)CCCNC(=O)[C@@]1(c2ccc([N+](=O)[O-])cc2)CC(=O)N(C2CCCCC2)[C@@H]1c1ccc(CO)cc1 | 0.259 | -0.272 | 0.23 | -0.432 | -1.43 | 0.259 | 0.255 (inactive) | 0.956 | -0.435 | 0.497 (inactive)
14 | CN1C(=O)[C@]2(Cc3ccccc3)N=C(c3ccc(OCCCO)cc3)O[C@@H]2c2ccccc21 | -1.55 | 1.71 | -1.68 | -1.76 | -4.34 | 0.288 | 0.686 (inactive) | -1.16 | -0.976 | -1.81 (inactive)
